From publication PMC5540273 (PLoS ONE, 2017)

Tests used:
Conditions in all cases: concentration: 1 μM, replicates: in singlicate; n = 1
DMPK2 = test system: T1, DMPK2
T1 construct: gene CDC42BPG

DMPK = test system: DMPK
DRAK1 = test system: T2, DRAK1
T2 construct: gene STK17A

DRAK2 = test system: T3, DRAK2
T3 construct: gene STK17B

DYRK1A = test system: DYRK1A
DYRK1B = test system: DYRK1B
DYRK2 = test system: DYRK2
EGFR = test system: EGFR
EIF2AK1 = test system: EIF2AK1
EPHA1 = test system: EPHA1
EPHA2 = test system: EPHA2
EPHA3 = test system: EPHA3
EPHA4 = test system: EPHA4
EPHA5 = test system: EPHA5
EPHA6 = test system: EPHA6
EPHA7 = test system: EPHA7
EPHA8 = test system: EPHA8
EPHB1 = test system: EPHB1
EPHB2 = test system: EPHB2
EPHB3 = test system: EPHB3
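Note: KINOMEscan kinase panel screen.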

Structure (SMILES) | %Inh (DMPK2) [%] | %Inh (DMPK) [%] | %Inh (DRAK1) [%] | %Inh (DRAK2) [%] | %Inh (DYRK1A) [%] | %Inh (DYRK1B) [%] | %Inh (DYRK2) [%] | %Inh (EGFR) [%] | %Inh (EIF2AK1) [%] | %Inh (EPHA1) [%] | %Inh (EPHA2) [%] | %Inh (EPHA3) [%] | %Inh (EPHA4) [%] | %Inh (EPHA5) [%] | %Inh (EPHA6) [%] | %Inh (EPHA7) [%] | %Inh (EPHA8) [%] | %Inh (EPHB1) [%] | %Inh (EPHB2) [%] | %Inh (EPHB3) [%]
CSc1ccc(-c2nc3n(c2-c2ccncc2)CCC3)cc1 [SKF-105561] | 0 | 0 | 1 | 0 | 3 | 0 | 0 | 7 | 0 | 12 | 0 | 5 | 14 | 0 | 0 | 9 | 0 | 0 | 0 | 8
Fc1ccc(-c2nc3n(c2-c2ccncc2)CCS3)cc1 [GI98581] | 82 | 16 | 0 | 0 | 15 | 13 | 24 | 32 | 0 | 8 | 12 | 0 | 0 | 10 | 19 | 4 | 11 | 9 | 15 | 19
Fc1ccc(-c2nn3cccc(F)c3c2-c2ccncc2)cc1 [GW475620] | 81 | 28 | 0 | 17 | 7 | 0 | 0 | 52 | 0 | 22 | 12 | 2 | 15 | 13 | 38 | 0 | 4 | 8 | 0 | 31
COC(=O)c1cccc(NC(=O)NC2CCN(c3ccnc(Nc4ccc(F)cc4)n3)C2)c1 (centres unmarked) [GSK1379725] | 0 | 0 | 0 | 0 | 18 | 0 | 0 | 0 | 0 | 8 | 16 | 0 | 5 | 0 | 0 | 0 | 0 | 8 | 14 | 0
Fc1ccc(-c2nc[nH]c2-c2ccncc2)cc1 [SB-217360] | 71 | 0 | 0 | 0 | 6 | 0 | 33 | 31 | 0 | 0 | 0 | 9 | 4 | 0 | 1 | 0 | 5 | 1 | 0 | 0
O=c1cc(N2CCOCC2)nc2n(Cc3cccc(Cl)c3Cl)c3ccccc3n12 [GSK2299009] | 24 | 10 | 3 | 0 | 28 | 15 | 16 | 30 | 24 | 14 | 8 | 5 | 14 | 1 | 6 | 19 | 25 | 26 | 61 | 20
CNc1nc(-c2ccc3c(N)n[nH]c3c2)cc(N2C[C@@H](C(=O)Nc3ccccc3)CC[C@H]2C)n1 [GSK2298859] | 13 | 0 | 97.6 | 80 | 15 | 0 | 10 | 31 | 0 | 14 | 0 | 18 | 8 | 0 | 0 | 1 | 5 | 0 | 0 | 9
